From PMC11006913
Substitutions are numbered along the chain they refer to.

How the values were obtained:
Assay in all cases: PBM; 200 nM protein, PBS
Conditions in all cases: dsDNA, one strand shown
SIX6 [1] = molecular target: T1, SIX6 (Homo sapiens, UniProt O95475 114-200, L167I)
T1 sequence: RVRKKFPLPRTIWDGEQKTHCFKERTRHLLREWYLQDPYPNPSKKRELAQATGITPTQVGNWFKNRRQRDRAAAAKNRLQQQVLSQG

SIX6 [2] = molecular target: T2, SIX6 (Homo sapiens, UniProt O95475 114-200, L143V)
T2 sequence: T1 sequence with L30V, I54L

SIX6 [3] = molecular target: T3, SIX6 (Homo sapiens, UniProt O95475 114-200, H141N)
T3 sequence: T1 sequence with H28N, I54L

SIX6 [4] = molecular target: T4, SIX6 (Homo sapiens, UniProt O95475 114-200, T165P)
T4 sequence: T1 sequence with T52P, I54L

SIX6 [5] = molecular target: T5, SIX6 (Homo sapiens, UniProt O95475 114-200, L167M)
T5 sequence: T1 sequence with I54M

SIX6 [6] = molecular target: T6, SIX6 (Homo sapiens, UniProt O95475 114-200, L143M)
T6 sequence: T1 sequence with L30M, I54L

SIX6 [7] = molecular target: T7, SIX6 (Homo sapiens, UniProt O95475 114-200, L143I)
T7 sequence: T1 sequence with L30I, I54L

SIX6 [8] = molecular target: T8, SIX6 (Homo sapiens, UniProt O95475 114-200, T165G)
T8 sequence: T1 sequence with T52G, I54L

SIX6 [9] = molecular target: T9, SIX6 (Homo sapiens, UniProt O95475 114-200, T139Q)
T9 sequence: T1 sequence with T26Q, I54L

SIX6 [10] = molecular target: T10, SIX6 (Homo sapiens, UniProt O95475 114-200, T165A)
T10 sequence: T1 sequence with T52A, I54L

SIX6 [11] = molecular target: T11, SIX6 (Homo sapiens, UniProt O95475 114-200, L167V)
T11 sequence: T1 sequence with I54V

SIX6 [12] = molecular target: T12, SIX6 (Homo sapiens, UniProt O95475 114-200)
T12 sequence: T1 sequence with I54L

SIX6 [13] = molecular target: T13, SIX6 (Homo sapiens, UniProt O95475 114-200, T165I)
T13 sequence: T1 sequence with T52I, I54L

HOXA2 [14] = molecular target: HOXA2 (Homo sapiens, UniProt O43364 129-215, R185T)
HOXA2 [15] = molecular target: HOXA2 (Homo sapiens, UniProt O43364 129-215, R185K)
HOXA2 [16] = molecular target: HOXA2 (Homo sapiens, UniProt O43364 129-215, Y150S)
HOXA2 [17] = molecular target: HOXA2 (Homo sapiens, UniProt O43364 129-215)
HOXA2 (Homo sapiens, UniProt O43364 129-215), sequence (O43364 129-215): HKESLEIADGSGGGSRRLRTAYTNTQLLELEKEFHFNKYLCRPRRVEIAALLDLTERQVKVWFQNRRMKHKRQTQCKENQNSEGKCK

HOXA2 (Homo sapiens, UniProt O43364 129-215, R185T), sequence (O43364 129-215 R185T): as the sequence (O43364 129-215) above, with R57T counted along it
HOXA2 (Homo sapiens, UniProt O43364 129-215, Y150S), sequence (O43364 129-215 Y150S): as the sequence (O43364 129-215) above, with Y22S counted along it
HOXA2 (Homo sapiens, UniProt O43364 129-215, R185K), sequence (O43364 129-215 R185K): as the sequence (O43364 129-215) above, with R57K counted along it

Row | Sequence | binding signal (SIX6 [1]) | binding signal (SIX6 [2]) | binding signal (SIX6 [3]) | binding signal (SIX6 [4]) | binding signal (SIX6 [5]) | binding signal (SIX6 [6]) | binding signal (SIX6 [7]) | binding signal (SIX6 [8]) | binding signal (SIX6 [9]) | binding signal (SIX6 [10]) | binding signal (SIX6 [11]) | binding signal (SIX6 [12]) | binding signal (SIX6 [13]) | binding signal (HOXA2 [14]) | binding signal (HOXA2 [15]) | binding signal (HOXA2 [16]) | binding signal (HOXA2 [17])
1 | CCAGACGG | 8.98 upbm affinity estimate (log intensity, higher = more binding, comparable within an allelic series) | 8.84 upbm affinity estimate (log intensity, higher = more binding, comparable within an allelic series) | 8.93 upbm affinity estimate (log intensity, higher = more binding, comparable within an allelic series) | 8.91 upbm affinity estimate (log intensity, higher = more binding, comparable within an allelic series) | 9.05 upbm affinity estimate (log intensity, higher = more binding, comparable within an allelic series) | 9.07 upbm affinity estimate (log intensity, higher = more binding, comparable within an allelic series) | 8.95 upbm affinity estimate (log intensity, higher = more binding, comparable within an allelic series) | 9.01 upbm affinity estimate (log intensity, higher = more binding, comparable within an allelic series) | 9.12 upbm affinity estimate (log intensity, higher = more binding, comparable within an allelic series) | 8.94 upbm affinity estimate (log intensity, higher = more binding, comparable within an allelic series) | 9.01 upbm affinity estimate (log intensity, higher = more binding, comparable within an allelic series) | 9.03 upbm affinity estimate (log intensity, higher = more binding, comparable within an allelic series) | 9.05 upbm affinity estimate (log intensity, higher = more binding, comparable within an allelic series) | – | – | – | –
2 | CCCTAGGG | 8.88 upbm affinity estimate (log intensity, higher = more binding, comparable within an allelic series) | 8.72 upbm affinity estimate (log intensity, higher = more binding, comparable within an allelic series) | 8.93 upbm affinity estimate (log intensity, higher = more binding, comparable within an allelic series) | 8.83 upbm affinity estimate (log intensity, higher = more binding, comparable within an allelic series) | 8.9 upbm affinity estimate (log intensity, higher = more binding, comparable within an allelic series) | 8.91 upbm affinity estimate (log intensity, higher = more binding, comparable within an allelic series) | 8.92 upbm affinity estimate (log intensity, higher = more binding, comparable within an allelic series) | 8.95 upbm affinity estimate (log intensity, higher = more binding, comparable within an allelic series) | 9.15 upbm affinity estimate (log intensity, higher = more binding, comparable within an allelic series) | 8.86 upbm affinity estimate (log intensity, higher = more binding, comparable within an allelic series) | 9.08 upbm affinity estimate (log intensity, higher = more binding, comparable within an allelic series) | 8.85 upbm affinity estimate (log intensity, higher = more binding, comparable within an allelic series) | 8.92 upbm affinity estimate (log intensity, higher = more binding, comparable within an allelic series) | 7.32 upbm affinity estimate (log intensity, higher = more binding, comparable within an allelic series) | 10.4 upbm affinity estimate (log intensity, higher = more binding, comparable within an allelic series) | 10.3 upbm affinity estimate (log intensity, higher = more binding, comparable within an allelic series) | 7.33 upbm affinity estimate (log intensity, higher = more binding, comparable within an allelic series)
3 | CCCGGGAC | 8.81 upbm affinity estimate (log intensity, higher = more binding, comparable within an allelic series) | 9.03 upbm affinity estimate (log intensity, higher = more binding, comparable within an allelic series) | 8.97 upbm affinity estimate (log intensity, higher = more binding, comparable within an allelic series) | 8.99 upbm affinity estimate (log intensity, higher = more binding, comparable within an allelic series) | 9.01 upbm affinity estimate (log intensity, higher = more binding, comparable within an allelic series) | 9.18 upbm affinity estimate (log intensity, higher = more binding, comparable within an allelic series) | 9.04 upbm affinity estimate (log intensity, higher = more binding, comparable within an allelic series) | 9.17 upbm affinity estimate (log intensity, higher = more binding, comparable within an allelic series) | 9.14 upbm affinity estimate (log intensity, higher = more binding, comparable within an allelic series) | 9.12 upbm affinity estimate (log intensity, higher = more binding, comparable within an allelic series) | 8.96 upbm affinity estimate (log intensity, higher = more binding, comparable within an allelic series) | 9.07 upbm affinity estimate (log intensity, higher = more binding, comparable within an allelic series) | 9.02 upbm affinity estimate (log intensity, higher = more binding, comparable within an allelic series) | – | – | – | –
4 | CGCTCCGC | 8.79 upbm affinity estimate (log intensity, higher = more binding, comparable within an allelic series) | 8.89 upbm affinity estimate (log intensity, higher = more binding, comparable within an allelic series) | 8.83 upbm affinity estimate (log intensity, higher = more binding, comparable within an allelic series) | 8.94 upbm affinity estimate (log intensity, higher = more binding, comparable within an allelic series) | 8.9 upbm affinity estimate (log intensity, higher = more binding, comparable within an allelic series) | 8.87 upbm affinity estimate (log intensity, higher = more binding, comparable within an allelic series) | 8.84 upbm affinity estimate (log intensity, higher = more binding, comparable within an allelic series) | 8.81 upbm affinity estimate (log intensity, higher = more binding, comparable within an allelic series) | 8.84 upbm affinity estimate (log intensity, higher = more binding, comparable within an allelic series) | 8.85 upbm affinity estimate (log intensity, higher = more binding, comparable within an allelic series) | 8.79 upbm affinity estimate (log intensity, higher = more binding, comparable within an allelic series) | 8.81 upbm affinity estimate (log intensity, higher = more binding, comparable within an allelic series) | 8.82 upbm affinity estimate (log intensity, higher = more binding, comparable within an allelic series) | – | – | – | –
5 | CAGGCCCG | 8.93 upbm affinity estimate (log intensity, higher = more binding, comparable within an allelic series) | 8.77 upbm affinity estimate (log intensity, higher = more binding, comparable within an allelic series) | 8.88 upbm affinity estimate (log intensity, higher = more binding, comparable within an allelic series) | 8.76 upbm affinity estimate (log intensity, higher = more binding, comparable within an allelic series) | 8.82 upbm affinity estimate (log intensity, higher = more binding, comparable within an allelic series) | 8.79 upbm affinity estimate (log intensity, higher = more binding, comparable within an allelic series) | 8.85 upbm affinity estimate (log intensity, higher = more binding, comparable within an allelic series) | 8.97 upbm affinity estimate (log intensity, higher = more binding, comparable within an allelic series) | 9.09 upbm affinity estimate (log intensity, higher = more binding, comparable within an allelic series) | 8.92 upbm affinity estimate (log intensity, higher = more binding, comparable within an allelic series) | 8.87 upbm affinity estimate (log intensity, higher = more binding, comparable within an allelic series) | 8.81 upbm affinity estimate (log intensity, higher = more binding, comparable within an allelic series) | 8.93 upbm affinity estimate (log intensity, higher = more binding, comparable within an allelic series) | – | – | – | –
6 | CGCTGCGC | 8.99 upbm affinity estimate (log intensity, higher = more binding, comparable within an allelic series) | 8.85 upbm affinity estimate (log intensity, higher = more binding, comparable within an allelic series) | 8.98 upbm affinity estimate (log intensity, higher = more binding, comparable within an allelic series) | 8.98 upbm affinity estimate (log intensity, higher = more binding, comparable within an allelic series) | 8.92 upbm affinity estimate (log intensity, higher = more binding, comparable within an allelic series) | 8.96 upbm affinity estimate (log intensity, higher = more binding, comparable within an allelic series) | 8.93 upbm affinity estimate (log intensity, higher = more binding, comparable within an allelic series) | 9 upbm affinity estimate (log intensity, higher = more binding, comparable within an allelic series) | 9.06 upbm affinity estimate (log intensity, higher = more binding, comparable within an allelic series) | 8.88 upbm affinity estimate (log intensity, higher = more binding, comparable within an allelic series) | 9.02 upbm affinity estimate (log intensity, higher = more binding, comparable within an allelic series) | 8.93 upbm affinity estimate (log intensity, higher = more binding, comparable within an allelic series) | 8.95 upbm affinity estimate (log intensity, higher = more binding, comparable within an allelic series) | – | – | – | –
